The values below come from PMC10668032, “Altered binding affinity of SIX1-Q177R correlates with enhanced WNT5A and WNT pathway effector expression in Wilms tumor”.

Over roughly 33,000 sequences, “e-score” has its median near -0.053; the highest 2% begin near 0.38. The entries come from a sample that favours the highest values as a whole.

In this assay the target is T1, SIX1 homeodomain (reference allele) (human, UniProt Q15475 108-198).
T1 sequence: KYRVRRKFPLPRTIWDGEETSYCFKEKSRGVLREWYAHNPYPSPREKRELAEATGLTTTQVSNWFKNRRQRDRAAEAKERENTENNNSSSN
As to the kind of experiment: universal protein binding microarray; Universal all-10-mer PBM (8x60K, AMADID 030236), 300 nM GST-tagged protein, Alexa Fluor 488 anti-GST; buffer, salt, pH and temperature not stated (as in Berger); high values mean tight binding. The settings on record: protein: ivt; tags: N-terminal GST; dsDNA, one strand shown. The gist of the method:
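Binding was expressed as 8-mer E-scores calculated with the Universal PBM Analysis Suite. The GST-tagged homeodomains, made by in vitro transcription/translation, were applied in duplicate at 300 nM final concentration to universal 'all 10-mer' protein binding microarrays (8×60K format).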
Take GAGATAGC: the binding signal worked out at 0.161 ± 0.0517 E-score. Then AGTATCTA, with 0.347 ± 0.0371 E-score; and ATACACGA, with 0.234 ± 0.00563 E-score. As to AATTGTGA, the binding signal stood at 0.185 ± 0.0272 E-score. Regarding AACTGATA, the binding signal was 0.409 ± 0.0324 E-score.

For the sequence TATCAGCA, the binding signal turned out to be 0.327 ± 0.0344 E-score.

AGGGGCGG: the binding signal is 0.174 ± 0.127 E-score. As for AGCGATCC, the figure is 0.356 ± 0.0223 E-score.

On to CGGGTCTC, for which the binding signal was determined as 0.187 ± 0.0479 E-score.

In the case of CCCGATAG, the binding signal came to 0.205 ± 0.0789 E-score.

Take CAGTGTAG: the binding signal was 0.161 ± 0.0252 E-score. For the sequence CAGCTATA, the binding signal is 0.172 ± 0.0266 E-score. As for ACTGATCT, the figure is 0.34 ± 0.0165 E-score; as for ATATGTGC, 0.241 ± 0.0491 E-score.

Regarding CCTATCCG, the binding signal was found to be 0.316 ± 0.0172 E-score. Turning to CGTATCAG, the binding signal was found to be 0.465 ± 0.00812 E-score. Turning to TCATATGA, the binding signal amounted to 0.303 ± 0.0253 E-score. As for GATCCCTA, the figure is 0.3831 ± 0.000778 E-score; as for GTATCAAA, 0.452 ± 0.0436 E-score; as for CCGATATA, 0.333 ± 0.0187 E-score. As for CATTGCGG, the figure is 0.222 ± 0.028 E-score; as for CTATCCAG, 0.199 ± 0.0567 E-score. As for TCTACCCA, the figure is 0.221 ± 0.0189 E-score; as for CGGGATCC, 0.393 ± 0.0513 E-score. For the sequence CGACTATC, the binding signal is 0.246 ± 0.0396 E-score. Regarding GAAGACAC, the binding signal stood at 0.21 ± 0.0292 E-score. As for AATATCGA, the figure is 0.241 ± 0.0403 E-score. As for ATTGATGC, the figure is 0.182 ± 0.0328 E-score; as for GTATTGCA, 0.169 ± 0.0405 E-score; as for CGGATAGC, 0.382 ± 0.00849 E-score. For the sequence ATACTGCA, the binding signal worked out at 0.242 ± 0.0213 E-score. Then ATCGATCA, with 0.17 ± 0.0323 E-score; and ATGTGGTA, with 0.151 ± 0.00476 E-score; and TCCATCAA, with 0.168 ± 0.0474 E-score.

Consider AACGGATA, for which the binding signal was 0.421 ± 0.0091 E-score. For the sequence AATACCGT, the binding signal was found to be 0.318 ± 0.04 E-score. As to AATGGTAT, the binding signal amounted to 0.381 ± 0.00619 E-score. As for ATCGCCTG, the figure is 0.206 ± 0.0204 E-score. On to ATATCCAC, for which the binding signal amounted to 0.395 ± 0.0197 E-score. With AGCCCCTA, the binding signal amounted to 0.153 ± 0.0497 E-score. As for AAGCGTAT, the figure is 0.231 ± 0.0511 E-score; as for TATATTGA, 0.258 ± 0.0428 E-score.

Consider GGAGTATA, for which the binding signal came to 0.319 ± 0.0316 E-score. For the sequence AGATACTA, the binding signal stood at 0.316 ± 0.0687 E-score.

As to CAGTATAC, the binding signal turned out to be 0.295 ± 0.0256 E-score.

Take TATCATAA: the binding signal turned out to be 0.381 ± 0.0345 E-score.

As to AGTATTAA, the binding signal was 0.233 ± 0.112 E-score. Consider CCCATCCC, for which the binding signal stood at 0.154 ± 0.0727 E-score. Regarding AACCCATA, the binding signal is 0.263 ± 0.0634 E-score. As for ATCCCCGA, the figure is 0.368 ± 0.0273 E-score.

Regarding ATCACGCC, the binding signal is 0.26 ± 0.00476 E-score. As for GGATACAC, the figure is 0.405 ± 0.0186 E-score; as for CTTATACC, 0.275 ± 0.0521 E-score; as for AGTTGGTG, 0.191 ± 0.00358 E-score. Then TATCCGCA, with 0.4006 ± 0.00313 E-score. With AGGGTAAT, the binding signal was found to be 0.205 ± 0.0122 E-score. Regarding CTATCACC, the binding signal came to 0.35 ± 0.0258 E-score. ATAGATAC: the binding signal came out at 0.393 ± 0.0221 E-score. As for CCATTATA, the figure is 0.177 ± 0.0248 E-score; as for TAATATAA, 0.257 ± 0.0514 E-score.

As for ATATGAAT, the binding signal was determined as 0.19 ± 0.0448 E-score. Take ATACGTCA: the binding signal was 0.196 ± 0.0392 E-score.

In the case of ACACCACG, the binding signal turned out to be 0.263 ± 0.0526 E-score. Take AGGTATAT: the binding signal was 0.357 ± 0.03 E-score. Then ATCGTCTG, with 0.162 ± 0.0451 E-score.

Take GATATGGA: the binding signal came to 0.423 ± 0.00533 E-score.

As to GGATACAA, the binding signal worked out at 0.354 ± 0.037 E-score. Then TCGATCCA, with 0.152 ± 0.142 E-score; and AGACGATA, with 0.363 ± 0.0344 E-score. Regarding CCCTCTCA, the binding signal worked out at 0.17 ± 0.048 E-score.

Turning to CCTGATCG, the binding signal is 0.197 ± 0.0659 E-score. On to ATCTGAAC, for which the binding signal came to 0.179 ± 0.00772 E-score. Then GACACTGA, with 0.161 ± 0.0506 E-score; and ATCTACTC, with 0.297 ± 0.0368 E-score. Turning to GGTATGGA, the binding signal came out at 0.252 ± 0.0421 E-score. In the case of CATCGGGA, the binding signal is 0.164 ± 0.0507 E-score. With GGTATATA, the binding signal turned out to be 0.384 ± 0.0217 E-score. As for GATACTTA, the figure is 0.401 ± 0.0667 E-score; as for ATCCCCTG, 0.3344 ± 0.00285 E-score; as for TATGATCA, 0.25 ± 0.0234 E-score. Then ATATAGCC, with 0.25 ± 0.032 E-score; and TACTATCA, with 0.325 ± 0.0557 E-score. As for CATTATCC, the figure is 0.326 ± 0.00937 E-score; as for ATCCCTGA, 0.272 ± 0.0262 E-score. For the sequence AGGATCGG, the binding signal turned out to be 0.32 ± 0.0208 E-score.

GGGTGATA: the binding signal amounted to 0.4596 ± 0.00219 E-score. As for ATACGATC, the figure is 0.388 ± 0.00595 E-score; as for GATACTCA, 0.429 ± 0.0251 E-score. Then AAATACCC, with 0.2 ± 0.00818 E-score.
